In PubChem BioAssay:
The source made the active and inactive calls.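 Rule for the calls, unless noted: active = fluorescence slope after compound addition differing from the mean of all screened samples at 99.7% confidence, in either direction; inactive = the rest.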

Columns and labels:
[1] = inhibitors of TNFa-induced NFkB p65 translocation, primary screen, imaging, HUVEC, MLSMR starter and 10KST1 sets (AID 438;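 active = inhibition above 20% together with a positive visual image hit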;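 note: compound added about 3h40 before a 20 min TNFalpha stimulation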;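 for inhibition: signal is the nuclear over cytoplasmic p65 intensity ratio per well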); details: HUVEC TNFa-induced p65 nuclear translocation; cell count: measured here: nuclei count (cytotoxicity indicator), at 2.08 µM; inhibition: at 2 µM, stronger effect = higher value, 0% TNFa-plus-vehicle, 100% no-TNFa wells
[2] = inhibitors of mutant huntingtin aggregation, primary screen, imaging, exon1htt(103Q)mCFP cells, high-content imaging (AID 483;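 active = visual image review flags a hit and inhibition of aggregation exceeds 20%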;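 note: compound exposure lasted 3 days before fixation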;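 for nuclei count: percent of the per-plate median nuclei count of sample wells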); details: exon1htt(103Q)mCFP cell line, aggregate imaging, at 2 µM; inhibition of aggregation: stronger effect = higher value; nuclei count: measured here: cell count, toxicity
[3] = inhibitors of E-selectin induction by TNFa, primary screen, imaging, HUVEC, immunofluorescence, MLSMR starter and 10KST1 sets (AID 487;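 active = visually confirmed hit in the image check and inhibition above 20%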;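 for inhibition: signal is fraction of cell area covered by stained E-selectin grains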;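 for nuclei count: 100% = median nuclei count of all wells on the same plate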); details: HUVEC TNFalpha-induced E-selectin immunofluorescence imaging, at 2 µM; inhibition: stronger effect = higher value; nuclei count: measured here: cell number, toxicity
[4] = biological target: Voltage-gated potassium channel subunit beta-2 (Rattus norvegicus) (UniProt P62483); assay: KvBeta enzyme negative modulators, primary screen, biochemical, NADPH fluorescence (AID 622;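 active = fluorescence slope higher than the sample average by over 3 SD, cut at about -0.22 in these data, passing the limit was not always enough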;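 note: slope of raw intensity against log time taken from 70 to 1610 s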); details: recombinant KvBeta, 4-cyanobenzaldehyde reduction, at 10 µM, stronger effect = higher value
Sequence of Voltage-gated potassium channel subunit beta-2 (Rattus norvegicus) (P62483 whole entry, looked up): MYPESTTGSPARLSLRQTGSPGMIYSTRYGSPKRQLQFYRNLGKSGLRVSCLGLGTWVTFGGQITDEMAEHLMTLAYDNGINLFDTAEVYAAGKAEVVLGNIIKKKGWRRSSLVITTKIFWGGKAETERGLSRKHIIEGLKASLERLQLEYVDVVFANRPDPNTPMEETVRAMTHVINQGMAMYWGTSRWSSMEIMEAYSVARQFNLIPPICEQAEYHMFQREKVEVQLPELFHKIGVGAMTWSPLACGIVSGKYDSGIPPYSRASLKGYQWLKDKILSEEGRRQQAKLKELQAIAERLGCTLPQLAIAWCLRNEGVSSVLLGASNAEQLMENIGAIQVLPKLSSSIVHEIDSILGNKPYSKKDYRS

[5] = biological target: Voltage-gated potassium channel subunit beta-2 (Rattus norvegicus) (UniProt P62483); assay: KvBeta positive modulators, primary screen, biochemical, NADPH fluorescence (AID 623;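 active = NADPH fluorescence slope more negative than the mean of all samples by about 3 SD, 99.7% confidence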;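 note: fluorescence intensity change per second fitted from 20 to 320 s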); details: Recombinant KvBeta, NADPH fluorescence decrease slope, 10 min; at 10 µM; stronger effect = lower value
[6] = biological target: Alpha-2C adrenergic receptor (Homo sapiens) (UniProt P18825); assay: modulators of alpha2C/GIRK thallium flux, primary screen, cell-based, HEK293 alpha2C/GIRK1/2 (AID 624); details: thallium flux BTC fluorescence, at 10 µM, actives lie on both sides;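 note: slope of fluorescence ratio to pre-addition baseline per second over 15 to 24 s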
Sequence of Alpha-2C adrenergic receptor (Homo sapiens) (P18825 whole entry, looked up): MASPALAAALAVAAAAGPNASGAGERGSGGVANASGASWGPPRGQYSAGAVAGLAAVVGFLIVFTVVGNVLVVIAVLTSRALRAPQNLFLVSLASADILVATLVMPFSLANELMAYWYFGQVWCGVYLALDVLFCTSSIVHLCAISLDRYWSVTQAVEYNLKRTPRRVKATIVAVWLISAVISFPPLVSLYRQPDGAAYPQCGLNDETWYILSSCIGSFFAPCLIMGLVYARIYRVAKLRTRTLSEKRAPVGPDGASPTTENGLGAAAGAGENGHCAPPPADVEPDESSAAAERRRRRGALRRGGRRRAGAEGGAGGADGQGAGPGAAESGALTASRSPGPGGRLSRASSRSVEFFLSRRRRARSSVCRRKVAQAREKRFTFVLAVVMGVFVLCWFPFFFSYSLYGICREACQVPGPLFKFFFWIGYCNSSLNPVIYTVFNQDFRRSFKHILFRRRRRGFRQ

[7] = inhibitors of Sendai virus-induced IRF3 signaling, primary screen, TLR/RLR signaling modifier project, cell-based, Sendai virus stimulus, luciferase, 10K MLSCN set (AID 602276;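 active = inhibition at or above 50% at 10 µM; inactive = inhibition below 50%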;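 note: firefly luciferase from ISG56 promoter only with Renilla not read in this screen; 0% = Sendai virus plus DMSO and 100% = medium plus DMSO without virus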); details: HEK293 RL24 IRF3 luciferase reporter, at 10 µM, stronger effect = higher value
[8] = inhibitors of poly I:C-induced TLR3 signaling, primary screen, cell-based, poly I:C stimulus, luciferase, 10K MLSCN set (AID 602277;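 active = inhibition of the reporter signal at or above 50%; inactive = inhibition below 50%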); details: HEK293-TLR3 RL24 IRF3 luciferase reporter, at 10 µM, stronger effect = higher value

Structure (SMILES) | cell count [1] | inhibition [1] | inhibition of aggregation [2] | nuclei count [2] [%] | inhibition [3] | nuclei count [3] [%] | fluorescence slope [4] | NADPH fluorescence slope [5] | slope [6] | inhibition [7] | inhibition [8]
O=C(CCSc1ccccc1)Nc1ccc(S(=O)(=O)N2CCOCC2)cc1 | 381 | 5.2% (inactive) | 8.5% (inactive) | 105 | -102% (inactive) | 109 | -0.53 (inactive) | -5.2e-06 (inactive) | 0.00555 (inactive) | 18.1% (inactive) | 11.6% (inactive)
CCOC(=O)c1sc2nc(NC(=O)COc3ccccc3)sc2c1C | 715 | -6.9% (inactive) | 9.3% (inactive) | 106 | -12.6% (inactive) | 105 | -0.591 (inactive) | -1.3e-05 (inactive) | 0.00688 (inactive) | -24% (inactive) | -40.4% (inactive)
C=CCc1ccccc1OCC(O)CN1CCN(Cc2ccc3c(c2)OCO3)CC1 (configuration not stated) | 321 | 4.5% (inactive) | -3.4% (inactive) | 91.2 | -2% (inactive) | 91.6 | -0.457 (inactive) | 1.5e-05 (inactive) | 0.0057 (inactive) | 10.6% (inactive) | 1.32% (inactive)
COc1ccc(OC)c(C2=NOC(C(=O)Nc3cc(C)nn3-c3ccccc3)C2)c1 (configuration not stated) | 605 | 5.8% (inactive) | -4.1% (inactive) | 84.1 | 10.7% (inactive) | 107 | -0.605 (inactive) | -4.8e-05 (inactive) | 0.00657 (inactive) | 7.53% (inactive) | 19.2% (inactive)
Cc1cc(C)c2cc3c(ccn3C3OC[C@H](O)[C@H](O)[C@H]3O)cc2n1 (some centres not stated) | 699 | -21.8% (inactive) | -19.6% (inactive) | 121 | -106% (inactive) | 95.9 | -0.0157 (active) | -2.8e-05 (inactive) | 0.002 (inactive) | 15.4% (inactive) | 27.3% (inactive)
COc1cccc(C2=NOC(C(=O)Nc3cc(C)nn3-c3ccccc3)C2)c1OC (configuration not stated) | 570 | -6.2% (inactive) | -1.5% (inactive) | 105 | -19.4% (inactive) | 107 | -0.586 (inactive) | -5.4e-05 (inactive) | 0.00584 (inactive) | 16.2% (inactive) | 23.8% (inactive)
Cc1c(NS(=O)(=O)c2ccc3c(c2)n(C)c(=O)n3C)c(=O)n(-c2ccccc2)n1C | 582 | 2.7% (inactive) | -2% (inactive) | 99.2 | 28% (inactive) | 93 | -0.616 (inactive) | 1.5e-05 (inactive) | 0.00372 (inactive) | 15.8% (inactive) | 13.4% (inactive)
COc1ccc2c(c1)CCc1cc(C(=O)N3CCN(c4ccc(N5CCOCC5)nn4)CC3)sc1-2 | 583 | 5.5% (inactive) | -28.1% (inactive) | 127 | -61.7% (inactive) | 114 | -0.499 (inactive) | -1.1e-05 (inactive) | 0.00712 (inactive) | 2.81% (inactive) | -42.5% (inactive)
O=c1c2[nH]c3cccc(Cl)c3c2ncn1CCN1CCCCC1 | 300 | -2.8% (inactive) | -4.9% (inactive) | 89 | -0.5% (inactive) | 106 | -0.618 (inactive) | -2.5e-05 (inactive) | 0.00476 (inactive) | 16.5% (inactive) | 27.2% (inactive)
Cc1ccc(S(=O)(=O)N2CCN(C(=O)CSc3nnnn3C)C2)cc1 | 348 | -14.6% (inactive) | 1.4% (inactive) | 92.8 | -89.7% (inactive) | 113 | -0.35 (inactive) | 5.7e-06 (inactive) | 0.00463 (inactive) | 6.82% (inactive) | 20.3% (inactive)
Cc1ccccc1OCc1nc2ccccc2c(=O)n1/N=C/c1ccco1 | 373 | -13.1% (inactive) | 4% (inactive) | 57.5 | -47.5% (inactive) | 85.3 | -0.46 (inactive) | -4.6e-05 (inactive) | 0.00374 (inactive) | -5.07% (inactive) | -33% (inactive)
CCCCOc1ccc(-c2ncc(C(=O)OCC)c(N)n2)cc1 | 377 | 1.6% (inactive) | 16.9% (inactive) | 73.4 | -71.6% (inactive) | 115 | -0.452 (inactive) | -4.6e-05 (inactive) | 0.00612 (inactive) | 0.257% (inactive) | -34.4% (inactive)
